According to PubChem BioAssay (EPA / NIEHS):
Inconclusive results are not listed. Activity calls are given as the source filed them. How the source made its calls, unless noted: active means hit-call score of the fitted dose curve at least 0.9, where 1 is the maximum; inactive means score below 0.9.

Tests used:
[1] = TOX21_p53_BLA_p2_viability: Viability Assessment in the Tox21 HCT-116 p53 Agonism Beta-lactamase Assay, Phase 2 (AID 2283591; active means hit-call score of the fitted dose curve at least 0.9, where 1 is the maximum;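 further: compound exposure lasted 16 h at 37 °C; actives lower the ATP signal meaning cytotoxicity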)
Outline: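 HCT-116 p53-bla cells (4000/well) rested 5 h at 37C, then received compounds in DMSO (217-fold dilution) for 16 h at 37C, 5% CO2. After the CCF4 read, CellTiter-Glo was added; ATP luminescence was read after 30 min at room temperature.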

[2] = TOX21_p53_BLA_p4_viability: Viability Assessment in the Tox21 HCT-116 p53 Agonism Beta-lactamase Assay, Phase 4 (AID 2283597; active means hit-call score of the fitted dose curve at least 0.9, where 1 is the maximum;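 further: hits lower the luminescence signal meaning cytotoxicity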)
Outline: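 Cells plated, 5 h pre-incubation; DMSO compounds pinned (217-fold dilution); 16 h, 37C/5% CO2; CCF4-AM 2 h RT; CellTiter-Glo 30 min RT; luminescence read.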

[3] = target: Cellular tumor antigen p53 (Homo sapiens) (UniProt P04637); test: TOX21_p53_BLA_p5_ratio: Tox21 HCT-116 p53 Agonism Beta-lactamase Assay, Ratio, Phase 5 (AID 2283599; active means hit-call score of the fitted dose curve at least 0.9, where 1 is the maximum)
Cellular tumor antigen p53 (Homo sapiens), sequence (P04637 whole entry, looked up): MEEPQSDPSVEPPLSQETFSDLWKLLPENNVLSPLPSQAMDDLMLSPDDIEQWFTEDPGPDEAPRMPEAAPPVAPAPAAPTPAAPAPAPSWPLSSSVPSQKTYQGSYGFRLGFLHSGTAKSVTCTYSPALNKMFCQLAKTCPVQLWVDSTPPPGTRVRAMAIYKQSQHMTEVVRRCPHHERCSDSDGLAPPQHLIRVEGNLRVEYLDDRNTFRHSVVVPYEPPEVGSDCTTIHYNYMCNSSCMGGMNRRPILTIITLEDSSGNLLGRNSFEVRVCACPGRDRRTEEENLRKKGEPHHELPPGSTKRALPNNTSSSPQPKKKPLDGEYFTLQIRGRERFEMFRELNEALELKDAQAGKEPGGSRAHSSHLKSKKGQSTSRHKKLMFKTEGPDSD
Outline: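 HCT-116 cells carrying a p53-inducible beta-lactamase reporter were seeded at 4000 cells/well and dosed after 5 h with compound in DMSO (217-fold dilution). After 16 h at 37C, CCF4-AM substrate was added for 2 h, and the 460/530 nm emission ratio was scored as gain-of-signal versus DMSO.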

[4] = CCTE_Shafer_MEA_dev_firing_rate_mean: CCTE's Neural Network Formation Assay for Mean Firing Rate, Shafer Lab (AID 2284031)
Outline: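 Primary rat cortical neurons on 48-well MEA plates, exposed from plating day 0 with dosing renewed on DIV 5 and 9. Mean well firing rate over active electrodes, recorded days 5, 7, 9, 12, summarised as trapezoidal AUC.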

[5] = CCTE_Shafer_MEA_dev_per_burst_spike_percent: CCTE's Neural Network Formation Assay for Percent of Spikes in a Burst, Shafer Lab (AID 2284032)
Outline: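 Rat primary cortical neurons on 16-electrode MEA wells, dosed from plating day 0 for 12 days with renewal on DIV 5 and 9; spikes-in-bursts percentage averaged over bursting electrodes, collapsed as AUC across days 5, 7, 9, 12; loss direction versus DMSO.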

[6] = CCTE_Shafer_MEA_dev_active_electrodes_number: CCTE's Neural Network Formation Assay for Number of Active Electrodes, Shafer Lab (AID 2284040; active means hit-call score of the fitted dose curve at least 0.9, where 1 is the maximum)
Outline: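 Primary rat cortical neurons on 16-electrode MEA wells, exposed from day 0 through day 12 with compound renewed at DIV 5 and 9 feeds. Active electrodes (mean firing ≥5 spikes/min) counted at DIV 5, 7, 9, 12; trapezoidal AUC across days, loss-of-signal versus DMSO.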

[7] = CCTE_Shafer_MEA_dev_burst_rate: CCTE's Neural Network Formation Assay for Burst Rate, Shafer Lab (AID 2284042)
Outline: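 Primary rat cortical neurons on PEI-coated 48-well MEA plates (laminin added with cells at plating) (16 electrodes/well), exposed from plating to day 12, dosing renewed at DIV 5 and 9. Burst rate averaged over active electrodes, recorded DIV 5, 7, 9, 12, summarized as AUC; loss versus DMSO.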

[8] = CCTE_Shafer_MEA_dev_bursting_electrodes_number: CCTE's Neural Network Formation Assay for Number of Bursting Electrodes, Shafer Lab (AID 2284043; active means hit-call score of the fitted dose curve at least 0.9, where 1 is the maximum)
Outline: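 Primary rat cortical neurons were cultured on PEI-coated 48-well MEA plates (16 electrodes/well) and exposed from plating through day 12, with compound renewed at feeds on DIV 5 and 9. Electrodes bursting ≥1 per 2 min were counted on DIV 5, 7, 9, 12; trapezoidal AUC taken.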

[9] = CCTE_Shafer_MEA_dev_per_burst_interspike_interval: CCTE's Neural Network Formation Assay for Burst Interspike Interval, Shafer Lab (AID 2284044);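 further: mean spike spacing inside bursts as AUC over recordings on days 5 7 9 12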
Outline: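 Neurons from rat cortex plated onto PEI-coated MEA wells with laminin […] at 1.5 x 10^5 cells/well, then treated from day 0. Media and compound fully replaced on DIV 5 and 9. Extracellular spontaneous firing recorded four times; interspike interval per burst summarised as AUC.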

[10] = CCTE_Shafer_MEA_dev_burst_duration_mean: CCTE's Neural Network Formation Assay for Mean Burst Duration, Shafer Lab (AID 2284045)
Outline: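 Primary rat cortical neurons on PEI-coated 16-electrode MEA wells, exposed from plating through day 12 with compound renewed at DIV 5 and 9; spontaneous activity recorded days 5, 7, 9, 12. Well-mean burst duration collapsed as trapezoidal AUC, fitted for loss versus DMSO.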

[11] = CCTE_Shafer_MEA_dev_interburst_interval_mean: CCTE's Neural Network Formation Assay for Mean Interburst Interval, Shafer Lab (AID 2284046);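 further: well-mean interburst interval of bursting electrodes as AUC over four recording days; curve fitted for decrease in interburst interval relative to DMSO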
Outline: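 Recordings on days 5, 7, 9 and 12 give well-mean interburst interval across actively bursting electrodes, summarized as area under the curve. Cultures: rat cortical neurons, continuous exposure from day 0, compound renewed at feeds; decrease analyzed versus DMSO.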

[12] = CCTE_Shafer_MEA_dev_inter_network_spike_interval_mean: CCTE's Neural Network Formation Assay for Mean Inter-network Spike Interval, Shafer Lab (AID 2284047)
Outline: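 Primary rat cortical neurons on 16-electrode MEA wells, exposed from plating day 0 through DIV 12, compound renewed at DIV 5 and 9 media changes. Mean interval between network-spike peaks recorded DIV 5, 7, 9, 12; collapsed as trapezoidal AUC, fitted downward versus DMSO.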

[13] = CCTE_Shafer_MEA_dev_network_spike_peak: CCTE's Neural Network Formation Assay for Mean Number of Electrodes in Network Spike, Shafer Lab (AID 2284049)
Outline: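 Continuous 12-day exposure of rat cortical cultures, starting at plating, on MEA plates. Endpoint: electrodes participating in network-spike peaks, AUC across DIV 5–12, DMSO as negative control.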

[14] = CCTE_Shafer_MEA_dev_spike_duration_mean: CCTE's Neural Network Formation Assay for Mean Spike Duration, Shafer Lab (AID 2284051);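 further: mean network spike duration pooled as area under curve over DIV 5 to 12 recordings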
Outline: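 Primary rat cortical neurons on 16-electrode MEA wells (PEI-coated, laminin in plating drop), exposed from plating through DIV 12 with compound renewed at DIV 5 and 9. Mean network-spike duration recorded DIV 5, 7, 9, 12; trapezoidal AUC across days, DMSO baseline.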

[15] = CCTE_Shafer_MEA_dev_network_spike_duration_std: CCTE's Neural Network Formation Assay for Standard Deviation of Network Spike Duration, Shafer Lab (AID 2284052);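 further: area under curve of spike duration SD across recording days 5 to 12; hits are decreases in network spike duration SD versus DMSO vehicle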
Outline: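 Primary rat cortical neurons on PEI-coated 16-electrode MEA wells, exposed from plating day 0 through day 12 with compound renewed at DIV 5 and 9. Network spike duration SD recorded on days 5, 7, 9, 12, collapsed as trapezoidal AUC; loss-of-signal fit versus DMSO.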

[16] = CCTE_Shafer_MEA_dev_per_network_spike_spike_number_mean: CCTE's Neural Network Formation Assay for Mean Number of Spikes in a Network Spike, Shafer Lab (AID 2284053)
Outline: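 Primary rat cortical neurons on 48-well, 16-electrode MEA plates were exposed from plating to DIV 12, with dosing renewed on DIV 5 and 9. Spikes per network spike (0.05 s peak window) were recorded on DIV 5, 7, 9 and 12 and collapsed as trapezoidal AUC versus DMSO.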

[17] = CCTE_Shafer_MEA_dev_per_network_spike_spike_percent: CCTE's Neural Network Formation Assay for Percent of Spikes in a Network Spike, Shafer Lab (AID 2284054)
Outline: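 Primary rat cortical neurons on 16-electrode MEA wells (PEI-coated, laminin at plating), exposed from day 0 with renewal at DIV 5 and 9; spikes within 0.05 s of network-spike peaks over total spikes, AUC across days 5, 7, 9, 12.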

[18] = CCTE_Shafer_MEA_dev_LDH: CCTE's Lactate Dehydrogenase Assay for Cytotoxicity in the Neural Network Formation Assay, Shafer Lab (AID 2284068; active means hit-call score of the fitted dose curve at least 0.9, where 1 is the maximum;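 further: exposure for twelve days from plating with re-dosing on DIV 5 and 9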)
Outline: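 Primary rat cortical neurons were plated on PEI/laminin MEA plates and exposed from day 0 for twelve days, with compound renewed at DIV 5 and 9. Cytotoxicity was determined by spectrophotometric LDH assay relative to DMSO.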

[19] = CCTE_Shafer_MEA_dev_AB: CCTE's Alamar Blue Assay for Cytotoxicity in the Neural Network Formation Assay, Shafer Lab (AID 2284083; active means hit-call score of the fitted dose curve at least 0.9, where 1 is the maximum;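 further: twelve days of exposure from plating with re-dosing on DIV 5 and 9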)
Outline: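 Primary rat cortical neurons on PEI-coated 48-well MEA plates, 1.5 x 10^5 cells/well in laminin drop; compound exposure from day 0 of plating for twelve days, renewed at medium changes on DIV 5 and 9. Viability read as resazurin reduction by fluorescence, relative to DMSO.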

[20] = CCTE_Shafer_MEA_dev_mutual_information_norm: CCTE's Neural Network Formation Assay for Mutual Information Normalization, Shafer Lab (AID 2284091)
Outline: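 Rat cortical cultures, 48-well MEA, continuous exposure DIV 0–12 with full media/compound change DIV 5 and 9. Readout: inter-electrode mutual information, AxIS adaptive spike detection; AUC across DIV 5/7/9/12 recordings; DMSO baseline, negative fitting direction.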

[21] = CCTE_Shafer_MEA_dev_correlation_coefficient_mean: CCTE's Neural Network Formation Assay for Mean Correlation Coefficient, Shafer Lab (AID 2284093)
Outline: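 Spontaneous activity recorded on days 5, 7, 9 and 12 post-plating; pairwise spike correlations are averaged across active electrodes and collapsed to an area-under-curve. Rat cortical cultures are dosed from plating through 12 days, with compound renewed at media changes.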

[22] = CCTE_Mundy_HCI_Cortical_Synap_Neur_Matur_NeuriteSpotCountPerNeuriteLength: CCTE's Synaptogenesis and Neurite Maturation Assay in rat cortical cells for Neurite Spot Count per Neurite Length, Mundy Lab (AID 2284210)
Outline: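 Rat primary cortical cultures, glia arrested with AraC at DIV 5, were dosed with media change at DIV 7 and fixed at DIV 12. Synaptophysin puncta per MAP2-labelled neurite length were quantified by high-content imaging versus DMSO.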

[23] = CCTE_Mundy_HCI_Cortical_NOG_NeuriteLength: CCTE's Neurite Outgrowth Assay in rat cortical cells for Neurite Length, Mundy Lab (AID 2284213)
Outline: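 Neurite length was read by high-content imaging of βIII-tubulin-labelled neurites in rat primary cortical cultures. Activity was fitted relative to DMSO.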

[24] = CCTE_Mundy_HCI_Cortical_Synap_Neur_Matur_NeuriteLength: CCTE's Synaptogenesis and Neurite Maturation Assay in rat cortical cells for Neurite Length, Mundy Lab (AID 2284214)
Outline: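 Rat primary cortical cultures, AraC added DIV 5, dosed DIV 7 through DIV 12 […]. Fixed, MAP2/synaptophysin immunostained with Hoechst; neurite length by high-content imaging, fitted in positive direction versus DMSO.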

[25] = CCTE_Mundy_HCI_Cortical_Synap_Neur_Matur_NeuriteSpotCountPerNeuron: CCTE's Synaptogenesis and Neurite Maturation Assay in rat cortical cells for Neurite Spot Count per Neuron Count, Mundy Lab (AID 2284215)
Outline: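 Rat cortical primary cultures; AraC DIV 5 to arrest glia; dosing + media change DIV 7; fixed DIV 12. Anti-MAP2/anti-synaptophysin, Hoechst nuclei; HCI puncta count per neuron, positive fitting direction vs DMSO.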

[26] = CCTE_Mundy_HCI_Cortical_Synap_Neur_Matur_SynapseCount: CCTE's Synaptogenesis and Neurite Maturation Assay in rat cortical cells for Synapse Count, Mundy Lab (AID 2284218)
Outline: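 Rat primary cortical cultures, AraC at DIV 5, chemical dosing DIV 7 to DIV 12 (288.33 h). Fixed cells stained for MAP2, synaptophysin and Hoechst; synapses per neuron counted by high-content imaging, loss of signal versus DMSO.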

[27] = CCTE_Mundy_HCI_hN2_NOG_NeuriteCount: CCTE's Neurite Outgrowth Assay in human hN2 cells for Neurite Count, Mundy Lab (AID 2284219; active means hit-call score of the fitted dose curve at least 0.9, where 1 is the maximum)
Outline: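 In this morphology assay, hNP1-derived neurons received test chemical 2 h post-plating and were fixed two days later in warm paraformaldehyde/sucrose containing Hoechst 33342. Neurites, labelled by rabbit anti-βIII-tubulin (1:800) and Alexa Fluor-488 (1:500), were counted automatically.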

[28] = CCTE_Mundy_HCI_hN2_NOG_NeuriteLength: CCTE's Neurite Outgrowth Assay in human hN2 cells for Neurite Length, Mundy Lab (AID 2284220; active means hit-call score of the fitted dose curve at least 0.9, where 1 is the maximum)
Outline: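 Using βIII-tubulin immunofluorescence and Hoechst nuclear counterstain, this component quantifies neurite length in hNP1-derived neurons.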

[29] = CCTE_Mundy_HCI_hN2_NOG_NeuronCount: CCTE's Neurite Outgrowth Assay in human hN2 cells for Neuron Count, Mundy Lab (AID 2284221; active means hit-call score of the fitted dose curve at least 0.9, where 1 is the maximum)
Outline: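 Read-out is the number of betaIII-tubulin-positive neurons imaged by automated high-content analysis, with DMSO as negative control.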

[30] = CCTE_Mundy_HCI_Cortical_Synap_Neur_Matur_CellBodySpotCount: CCTE's Synaptogenesis and Neurite Maturation Assay in rat cortical cells for Cell Body Spot Count, Mundy Lab (AID 2284223)
Outline: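 Rat cortical neurons; AraC @ DIV 5; dose + media change DIV 7; fix DIV 12; anti-MAP2/anti-synaptophysin IF, Hoechst; HCI count of soma synaptophysin puncta/neuron; DMSO = negative control.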

[31] = CCTE_Mundy_HCI_Cortical_NOG_NeuronCount: CCTE's Neurite Outgrowth Assay in rat cortical cells for Neuron Count, Mundy Lab (AID 2284236; active means hit-call score of the fitted dose curve at least 0.9, where 1 is the maximum;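 further: neurons counted by imaging betaIII-tubulin and Hoechst stained cortical cells; cells exposed to compound for about 48 hours before fixation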)
Outline: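 Read-out: neuron number by high-content imaging of betaIII-tubulin (Alexa Fluor-488) and Hoechst-labelled rat primary cortical cells.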

[32] = CCTE_Mundy_HCI_hNP1_Casp3_7: CCTE's Caspase-Glo 3/7 Assay in human neuroprogenitor cells for Apoptosis, Mundy Lab (AID 2284240)
Outline: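 Neuroepithelial-lineage stem cells from WA09 embryonic cells were treated with chemicals after 40–44 h of culture. Twenty-four hours later, caspase-3/7 activation was detected luminescently after a 30 min room-temperature reagent step, with DMSO as baseline.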

[33] = CCTE_Mundy_HCI_Cortical_Synap_Neur_Matur_NeuronCount: CCTE's Synaptogenesis and Neurite Maturation Assay in rat cortical cells for Neuron Count, Mundy Lab (AID 2284242; active means hit-call score of the fitted dose curve at least 0.9, where 1 is the maximum)
Outline: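 Rat primary cortical cells, AraC added at DIV 5, dosed with media change from DIV 7 to DIV 12. Fixed, Hoechst-stained and immunolabelled for MAP2 and synaptophysin; neuron number counted by high-content imaging, loss fitted versus DMSO.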

Measured: AC50

CN[C@]1(c2ccccc2Cl)CCCCC1=O
active: [18] 9.27 µM
inactive: all other assays above
